Our source for the morphology score and SARS-CoV-2 infection rate values is the supplement of paper PMC13380429.

SMILES strings stand for the structures.

The test system of experiment [1] is Vero E6 infected with SARS-CoV-2. In words: morphology score (similarity to uninfected cells); higher = more like uninfected cells. The settings on record: 24 h.
Experiment [2] has the same test system. In words: SARS-CoV-2 infection rate relative to infected DMSO; higher = more infection, active = 60 or less. Particulars: 24 h.

In experiment [1], `N#Cc1ccc(Oc2ccc3c(c2)COB3O)cc1` [crisaborole] (10 µM) registered a morphology score of 0.0741. Besides, the SARS-CoV-2 infection rate in experiment [2] is 105% (inactive).
The corresponding values for `COc1cc(/C=C/C(=O)N2CCN(CC(=O)N3CCCC3)CC2)cc(OC)c1OC` [cinepazide] (10 µM) are -0.015 and 108% (inactive).
On the same counts, the results for `OC[C@@H](O)[C@@H](O)[C@H](O)[C@@H](O)CO` [sorbitol] (10 µM) are -0.0534 and 110% (inactive).
The corresponding values for `COc1c(C)c2c(c(O)c1C/C=C(\C)CCC(=O)O)C(=O)OC2` [mycophenolic-acid] (10 µM) are -0.0923 and 114% (inactive).
In turn, `CCC(=O)NC1CCc2cccc(OC)c2C1` (stereo unspecified) (10 µM) returned a morphology score in experiment [1] of -0.0478. Further, in experiment [2], the SARS-CoV-2 infection rate is 93.5% (inactive).
The corresponding values for `Cc1c2oc3c(C)ccc(C(=O)N[C@@H]4C(=O)N[C@@H](C(C)C)C(=O)N5CCC[C@H]5C(=O)N(C)CC(=O)N(C)[C@@H](C(C)C)C(=O)O[C@@H]4C)c3nc-2c(C(=O)N[C@@H]2C(=O)N[C@@H](C(C)C)C(=O)N3CCC[C@H]3C(=O)N(C)CC(=O)N(C)[C@@H](C(C)C)C(=O)O[C@@H]2C)c(N)c1=O` [actinomycin-d] (0.833333 µM) are 0.164 and 93% (inactive).
The corresponding values for `COc1cc(/C=C(\C#N)C(N)=O)cc(CSc2nc3ccccc3s2)c1O` [tyrphostin-AG-825] (10 µM) are -0.108 and 108% (inactive).
Turning to `COc1cc(F)c(C(C)C)cc1-c1ccc(C(F)(F)F)cc1CN1C(=O)O[C@H](c2cc(C(F)(F)F)cc(C(F)(F)F)c2)[C@@H]1C` [anacetrapib] (10 µM), the morphology score in experiment [1] amounted to 0.116. In addition, in experiment [2], the SARS-CoV-2 infection rate was 106% (inactive).
